Measured values: the supplement of paper PMC11150407
Structures can show the parent of a compound that is named as a salt. In all, about 2,100 compounds went through this assay and about 180 (8.6%) showed an effect of 50% or more. The full list was thinned out, with strong results kept by preference.

system: MOLM1 and UCSD/AML1 (averaged); test: cell viability relative to DMSO control (POC); higher = less growth inhibition; conditions: 1 µM; 72 h
Description: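 Primary viability screen in the 3q26 EVI1-high AML cell lines MOLM1 and UCSD/AML1 (1.5e3 cells/well, 384-well), compounds at 1 uM for 72 h. ATP CellTiter-Glo read-out given as percent of viable cells over DMSO control (POC), averaged over duplicates. DMSO was the negative control and 5 uM etoposide the positive control. This mapping covers the MicroSource Spectrum and Selleck anticancer libraries (drug names).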

| SMILES | cell viability |
| --- | --- |
| COc1c(O)cc2c(-c3ccccc3)cc(=O)oc2c1OC | 92.8% |
| COC(=O)Nc1nc2cc(Sc3ccccc3)ccc2[nH]1 | 41.9% |
| CCCSc1ccc2[nH]c(NC(=O)OC)nc2c1 | 12.4% |
| COC(=O)[C@@H]1OC(=O)C2OC23[C@@]1(C)CCC1[C@]2(C)C(C[C@@H](O)[C@]13C)C(C)(C)[C@H](OC(C)=O)C[C@@H]2OC(C)=O (some centres undefined) | 111% |
| O=C(O)CCCN1C(=O)c2cccc3cccc(c23)C1=O | 103% |
| COc1cc2cc3c4cc(OC)c(OC)cc4cc[n+]3c(C)c2cc1OC | 99.6% |
| C[C@H]1[C@H](C)CC[C@]2(C(=O)O)CC[C@]3(C)C(=CC[C@@H]4[C@@]5(C)C[C@@H](O)[C@H](O)[C@@](C)(CO)[C@@H]5[C@H](O)C[C@]43C)[C@H]12 | 86.8% |
| O=C(Nc1ccccc1-c1cn2c(CN3CCNCC3)csc2n1)c1cnc2ccccc2n1 | 95.6% |
| COc1cc(OC)c2c(=O)c(-c3ccc4c(c3)OCO4)coc2c1 | 127% |
| COC(=O)C[C@H]1C(C)(C)[C@@H](O)[C@@H]2CC3=C4CC(O)O[C@@H](c5ccoc5)[C@]4(C)CCC3[C@@]1(C)C2=O (stereo partly drawn) [3,16-DIDEOXYMEXICANOLIDE-3beta-DIOL] | 86.1% |
| C#Cc1cccc(Nc2ncnc3cc(OCCOC)c(OCCO)cc23)c1 | 65.1% |
| C#Cc1cccc(Nc2ncnc3cc(OCCOC)c(OCCO)cc23)c1 [OSI-420 (Desmethyl Erlotinib)] | 42.9% |
| COc1cc2ncnc(Nc3cccc(Br)c3)c2cc1OC | 61.8% |
| COc1cc2c(N3CCN(C(=O)Nc4ccc(OC(C)C)cc4)CC3)ncnc2cc1OCCCN1CCCCC1 [Tandutinib (MLN518)] | 73.6% |
| C#Cc1cccc(Nc2ncnc3cc(OC)c(OCCCCCCC(=O)NO)cc23)c1 | 22.2% |
| COc1ccc(-c2cc(=O)c3c(O)cc(OC)cc3o2)cc1 | 110% |
| CC(=O)C12OC(C)(c3ccccc3)OC1CC1C3CCC4=CC(=O)CCC4(C)C3CCC12C (centres undefined) | 89.4% |
| CCC(C)C(=O)OC1[C@@H]2CC3=C4CC(=O)O[C@@H](c5ccoc5)[C@]4(C)CCC3[C@@](C)(C2=O)[C@@H](CC(=O)OC)C1(C)C (some centres undefined) | 99.4% |
| CC(C)CCC[C@@H](C)[C@H]1CC[C@H]2[C@@H]3C[C@@H](O)[C@@]4(O)C[C@@H](O)CC[C@]4(C)[C@H]3CC[C@]12C [CHOLESTAN-3beta,5alpha,6beta-TRIOL] | 102% |
| CC(=O)O[C@H]1CC[C@]2(C)C(C[C@@H](OC(C)=O)[C@]3(C)C4=CC(=O)O[C@H](c5ccoc5)[C@@]4(C)CCC23)C1(C)C (stereo partly drawn) [3-DEOXO-3beta-ACETOXYDEOXYDIHYDROGEDUNIN] | 92.3% |
| CC(C)c1cc(-c2n[nH]c(=O)n2-c2ccc3c(ccn3C)c2)c(O)cc1O [Ganetespib (STA-9090)] | 2.49% |
| CC(=O)O[C@H]1C[C@@H](O)C(C)(C)[C@@H]2C[C@@H](OC(C)=O)[C@]3(C)[C@H](CC[C@@]4(C)[C@@H](c5ccoc5)OC(=O)[C@H]5O[C@@]534)[C@@]12C | 104% |
| O=c1cc(-c2ccccc2)oc2cc(O)c(O)cc12 | 96.6% |

| SMILES | cell viability |
| --- | --- |
| COc1cc(Nc2ncc3c(n2)-c2ccc(Cl)cc2C(c2c(F)cccc2OC)=NC3)ccc1C(=O)O [MLN8237 (Alisertib)] | 49.6% |
| C=C1[C@H]2CC[C@@]3(C)[C@H](c4ccoc4)OC(=O)C[C@]13O[C@H]1C[C@H](O)C(C)(C)[C@H](CC(=O)OC)[C@]12C [3-DEOXY-3beta-HYDROXYANGOLENSIC ACID METHYL ESTER] | 97.7% |
| C[C@@H]1CC[C@@]2(OC1)O[C@H]1C[C@H]3[C@@H]4CC=C5C[C@@H](O)CC[C@]5(C)[C@H]4CC[C@]3(C)[C@H]1[C@@H]2C | 93.7% |
| O=c1cc(-c2ccc(O)cc2)oc2cc(O[C@@H]3O[C@H](CO)[C@@H](O)[C@H](O)[C@H]3O)cc(O)c12 | 104% |
| O=C(O)c1cc2ccccc2[nH]1 | 118% |
| O=C(O)CCc1nc(-c2ccccc2)c(-c2ccccc2)o1 | 45.5% |
| O=C(O)CCCc1ccccc1 | 90.8% |
| O=C(O)CCC(=O)c1ccc(-c2ccccc2)cc1 | 93.4% |
| C[C@]1(O)C[C@@H](c2nc(-c3ccc4ccc(-c5ccccc5)nc4c3)c3c(N)nccn32)C1 [OSI-906 (Linsitinib)] | 100% |
| O=C(Nc1cccc(Cl)c1)Nc1ncc(CCNc2ncnc3ccsc23)s1 [SNS-314 Mesylate] | 60% |
| CC1(C)[C@@H](O[C@H]2O[C@H](C(=O)O)[C@@H](O)[C@H](O)[C@H]2O[C@@H]2O[C@H](C(=O)O)[C@@H](O)[C@H](O)[C@H]2O)CC[C@]2(C)[C@H]3C(=O)C=C4[C@@H]5C[C@@](C)(C(=O)O)CC[C@]5(C)CC[C@@]4(C)[C@]3(C)CC[C@@H]12 | 96.4% |
| COc1cc(/C=C/C(=O)O)cc(OC)c1OC | 118% |
| COc1cc([C@@H]2c3cc4c(cc3[C@@H](O[C@@H]3O[C@@H]5CO[C@@H](c6cccs6)O[C@H]5[C@H](O)[C@H]3O)[C@H]3COC(=O)[C@H]23)OCO4)cc(OC)c1O [Teniposide (Vumon)] | 12.4% |
| COc1cc([C@@H]2c3cc4c(cc3[C@@H](O[C@@H]3O[C@@H]5CO[C@@H](C)O[C@H]5[C@H](O)[C@H]3O)[C@H]3COC(=O)[C@H]23)OCO4)cc(OC)c1O | 59.4% |
| COc1cc([C@@H]2c3cc4c(cc3[C@@H](O[C@@H]3O[C@@H]5CO[C@@H](c6cccs6)O[C@H]5[C@H](O)[C@H]3O)[C@H]3COC(=O)[C@H]23)OCO4)cc(OC)c1O | 27.5% |
| C[C@@H]1CC[C@@]2(OC1)O[C@H]1C[C@H]3[C@@H]4CC[C@H]5C[C@@H](O)CC[C@]5(C)[C@H]4CC[C@]3(C)[C@H]1[C@@H]2C | 97.1% |
| CCC[C@H](NC(=O)/C(C#N)=C/c1cccc(Br)n1)c1ccccc1 | 57.8% |
| COc1ccc(C=CC(=O)O)cc1OC | 106% |
| CC(=O)c1c(O)cc(O)cc1O | 106% |
| O=C(NC1CCCCC1)NC1CCCCC1 | 120% |
| O=C(O)C(=O)O.[NH-]C1CCCCC1[NH-].[Pt+2] (centres undefined) [Oxaliplatin (Eloxatin)] | 41.3% |
| CC(C)=CCOc1cc2oc(=O)ccc2cc1O | 98% |
| O=c1cc(-c2cc(O)c(O)c(O)c2)oc2cc(O)cc(O)c12 | 106% |

| SMILES | cell viability |
| --- | --- |
| COC(=O)C[C@H]1C2(C)CC34OC5(C)O[C@@]6([C@H](OC(C)=O)C(OC(C)=O)[C@]7(C)C(/C(=C(/O)C(C)C)C(=O)O[C@H]7c7ccoc7)[C@@]6(O5)[C@H](OC(C)=O)[C@@]3(O)C2OC(=O)C(C)C)[C@]14C (some centres undefined) | 102% |
| CCCCCCCCCCCCCCCC(=O)OC[C@@H](NC(=O)C(Cl)Cl)[C@H](O)c1ccc([N+](=O)[O-])cc1 | 96.2% |
| O=C(N[C@H](CO)[C@H](O)c1ccc([N+](=O)[O-])cc1)C(Cl)Cl | 101% |
| O=C(O)CCC(=O)OC[C@@H](NC(=O)C(Cl)Cl)[C@H](O)c1ccc([N+](=O)[O-])cc1 | 40.2% |
| C[C@@H]1CC[C@@]23CCC4(C)[C@@](C=CC5[C@@]6(C)CCC(=O)C(C)(C)C6CC[C@]54C)(OC2=O)C3[C@H]1C (some centres undefined) | 95.6% |
| Oc1cc(O)c2c(c1)O[C@H](c1cc(O)c(O)c(O)c1)[C@H](O)C2 | 97.9% |
| COc1ccc2c(c1)OC[C@@H](Cc1ccc(OC)c(OC)c1)[C@@H]2O | 82.3% |
| CCCCCC/C=C\CCCCCCCc1cccc(O)c1C(=O)O | 81.2% |
| CC(=O)O[C@H]1CC[C@@]2(C)[C@H](CC[C@@H]3[C@@H]2CC[C@]2(C)[C@@H]4[C@H](C[C@@H]32)O[C@]2(CC[C@@H](C)CO2)[C@H]4C)C1 | 94.2% |
| CO[C@H]1/C=C\C=C(/C)C(=O)NC2=CC(=O)C(NCCN(C)C)=C(C[C@@H](C)C[C@H](OC)[C@H](O)[C@@H](C)/C=C(\C)[C@@H]1OC(N)=O)C2=O [17-DMAG HCl (Alvespimycin)] | 2.31% |
| C=CCNC1=C2C[C@@H](C)C[C@H](OC)[C@H](O)[C@@H](C)/C=C(\C)[C@H](OC(N)=O)[C@@H](OC)/C=C\C=C(/C)C(=O)NC(=CC1=O)C2=O [17-AAG (Tanespimycin)] | 29.1% |
| COC1=C2C[C@@H](C)C[C@H](OC)[C@H](O)[C@@H](C)/C=C(\C)[C@H](OC(N)=O)[C@@H](OC)/C=C\C=C(/C)C(=O)NC(=CC1=O)C2=O [Geldanamycin] | 0.865% |
| C=C1[C@@H]([C@@]2(C)C=CC(=O)C(C)(C)[C@@H]2CC(=O)OC)CC[C@@]2(C)[C@H](c3ccoc3)OC(=O)[C@H]3O[C@]132 | 102% |
| COC1=CC(=O)C=C(OC)C1=O | 91.5% |
| COc1cc(OC)c(C(C)=O)c(O)c1C | 111% |
| CN[C@@H](C)C(=O)N[C@H]1CN(C(=O)CC(C)C)CC[C@H]2CC[C@@H](C(=O)NC(c3ccccc3)c3ccccc3)N2C1=O | 68.5% |
| CON | 109% |
| CC(=O)OC/C=C(\C)CC/C=C(\C)CC/C=C(\C)CC/C=C(\C)CC/C=C(\C)CC/C=C(\C)CC/C=C(\C)CC/C=C(\C)CCC=C(C)C | 106% |
| O=C1C=C2CC3(O)COc4c(ccc(O)c4O)C3=C2C=C1O (centres undefined) | 97.6% |
| Cc1c2oc3c(C)ccc(C(=O)N[C@@H]4C(=O)N[C@H](C(C)C)C(=O)N5CCC[C@H]5C(=O)N(C)CC(=O)N(C)[C@@H](C(C)C)C(=O)O[C@@H]4C)c3nc-2c(C(=O)N[C@@H]2C(=O)N[C@H](C(C)C)C(=O)N3CCC[C@H]3C(=O)N(C)CC(=O)N(C)[C@@H](C(C)C)C(=O)O[C@@H]2C)c(N)c1=O | 1.96% |
| Cc1[nH]c(/C=C2\C(=O)Nc3ccc(S(=O)(=O)N(C)c4cccc(Cl)c4)cc32)c(C)c1C(=O)N1CCN(C)CC1 | 62.8% |
| Cc1[nH]c(/C=C2\C(=O)Nc3ccc(S(=O)(=O)Cc4c(Cl)cccc4Cl)cc32)c(C)c1C(=O)N1CCC[C@@H]1CN1CCCC1 | 92.1% |
| CCN(CC)CCNC(=O)c1c(C)[nH]c(/C=C2\C(=O)Nc3ccc(F)cc32)c1C [Sunitinib Malate (Sutent)] | 32.9% |
